Values joined by “and” are separate entries in the source; they are usually repeats but may differ in a detail not shown here. Equal values may be shown once. Results filed as inconclusive are left out. Values without a mark were called inactive. Active and inactive are the calls of the source. Calls come from the whole dose curve; as a rule, active = well fitted curve in the direction sought with a large enough effect; inconclusive = small, poorly fitted or top-dose-only effect, or another doubt; inactive = no such curve, though single readings can be large or run the other way.

We go through 4 compounds from PubChem BioAssay (NCATS).
% is set by controls: 0 for no effect and ±100 for the full control effect; potency is the fitted concentration of half-maximal effect.

This test can be described thus: qHTS Assay for Identifying Gametocytocidal Compounds (AID 743244).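 For max response: actives lower the fluorescent signal which means gametocytes are killed.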 The conditions noted are these: P. falciparum 3D7 stage III-V gametocytes, alamarBlue, 72 h; max response: stronger effect = lower value. The method, boiled down: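 Stage III–V gametocytes of P. falciparum 3D7 were seeded at 20,000 cells/well onto pre-dispensed compounds. After 72 h, 37 °C, 5% CO2, alamarBlue was added for another 24 h.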
With `CC1(C)C[C@@H]1C(=O)N/C(=C\CCCCSC[C@H](N)C(=O)O)C(=O)O`, the max response is 3.26% and 5.48%. `CCOc1ccc2nc(S(N)(=O)=O)sc2c1`: the max response is 10.4%. Regarding `CC(=O)[C@]1(O)Cc2c(O)c3c(c(O)c2[C@@H](O[C@H]2C[C@H](N)[C@H](O)[C@H](C)O2)C1)C(=O)c1c(O)cccc1C3=O`, the Potency is 5.62 µM (active). On to `c1ccc2sc(SN3CCOCC3)nc2c1`, for which the max response was -2.78%.
